# Measurements as given in article PMC7826789 (International Journal of Molecular Sciences, 2021).
# Legend:
# Settings in all cases: Compound Concentration (nM):1000
# [1] = tested on: T1, YSK1
# T1 construct: gene STK25
# [2] = tested on: T2, YSK4
# T2 construct: gene MAP3K19
# [3] = tested on: ZAK
# [4] = tested on: ZAP70
# [5] = tested on: T3, p38-alpha
# T3 construct: gene MAPK14
# [6] = tested on: T4, p38-beta
# T4 construct: gene MAPK11
# [7] = tested on: T5, p38-delta
# T5 construct: gene MAPK13
# [8] = tested on: T6, p38-gamma
# T6 construct: gene MAPK12
# 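Also: KINOMEscan scanMAX binding as percent activity remaining versus control; lower means stronger binding.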
Structure (SMILES),Percent Control [1],Percent Control [2],Percent Control [3],Percent Control [4],Percent Control [5],Percent Control [6],Percent Control [7],Percent Control [8]
NS(=O)(=O)c1ccc(N/N=C2\C(=O)Nc3ccc(-c4cnco4)cc32)cc1 [GW276655],59%,1.9%,80%,88%,100%,100%,99%,66%
CCS(=O)(=O)c1ccc(OC)c(Nc2ncc(-c3cccc(OC)c3)o2)c1 [GW580509X],81%,96%,100%,100%,100%,100%,100%,100%
CN(C)CCNC(=O)Nc1ccc(N(C)c2ccnc(Nc3ccc(CS(C)(=O)=O)cc3)n2)cc1.Cl [GW830900A],100%,12%,100%,90%,99%,100%,99%,100%
CC1=C(C(=O)Nc2ccc3[nH]ncc3c2)C(c2ccc(Cl)c(Cl)c2)CC(=O)N1 (stereo not drawn) [GSK299115A],67%,64%,100%,100%,100%,100%,100%,100%
COc1cc2ncn(-c3cc(O[C@H](C)c4ccccc4Cl)c(C(N)=O)s3)c2cc1OC [GSK237701A],78%,5.6%,100%,93%,100%,100%,100%,100%
COc1cccc(-c2c[nH]c3c(N/N=C/c4ccncc4)ncnc23)c1 [GW814408X],65%,0.7%,17%,89%,100%,100%,100%,100%
Cl.O=C(O[C@H]1CN[C@H](C#Cc2cc3ncnc(Nc4ccc5c(cnn5Cc5ccccc5)c4)c3s2)C1)N1CCOCC1 [GSK200398A],79%,83%,82%,89%,100%,100%,100%,100%
COc1cc(C)c(N(C)C(=O)CN(C)C)cc1Nc1nc(Nc2cccc(F)c2C(N)=O)c2cc[nH]c2n1 [GSK2219385],100%,51%,90%,81%,97%,100%,100%,56%
COC(=O)Nc1nc2ccc(Oc3ccc(NC(=O)Nc4cc(C(F)(F)F)ccc4F)cc3)cc2s1.Cl [GW693917A],100%,12%,6.8%,82%,18%,10%,96%,46%
Cl.O=C(Nc1ccc(Oc2ccc3[nH]c(NC(=O)c4ccccc4)nc3c2)cc1)Nc1cc(C(F)(F)F)ccc1F [GW709042A],78%,69%,6.9%,94%,98%,52%,100%,82%
COc1ccc2cc(-c3c(-c4ccncc4)nc(-c4ccc(S(C)(=O)=O)cc4C)n3C)ccc2c1 [SB-633825],100%,66%,89%,84%,100%,79%,83%,100%
C/C(Nc1ccc(S(N)(=O)=O)cc1)=C1/C(=O)Nc2ccccc21 [GW335962X],55%,14%,100%,94%,100%,100%,100%,73%
COc1cc(C=NNc2ncnc3c2cnn3-c2ccccc2)ccc1O [GW513184X],97%,3.1%,48%,99%,100%,88%,88%,97%
Cc1cc(O)cc(C)c1/C=C/c1cncc(C(N)=O)c1 [GW435821X],95%,84%,87%,96%,100%,100%,100%,100%
NS(=O)(=O)c1ccc(N/N=C2\C(=O)Nc3ccc(C(=O)NCCc4c[nH]cn4)cc32)cc1 [GW300660X],84%,3.7%,96%,79%,100%,100%,100%,84%
O=C(Nc1n[nH]c2nc(-c3ccc(O)cc3)c(Br)cc12)C1CC1 [SB-725317],79%,4.3%,100%,100%,100%,74%,100%,81%
COc1cc(N2CCN(C(C)C)CC2)ccc1Nc1nc(Nc2ccc(F)cc2C(=O)NC[C@@H](O)CO)c2cc[nH]c2n1 [GSK1392956A],89%,34%,93%,86%,100%,100%,100%,91%
COc1cccc(-n2ncc3c(N/N=C/c4ccncc4)ncnc32)c1 [GW784752X],90%,21%,39%,98%,100%,100%,100%,100%
Cl.c1ccc(Cc2nc3ccc(Nc4ncnc5ccccc45)cc3[nH]2)cc1 [GR269666A],87%,100%,100%,90%,100%,100%,100%,100%
Cl.O=S1CCN(Cc2ccc(-c3ccc4ncnc(Nc5ccc(OCc6ccccc6)c(F)c5)c4c3)o2)CC1 [GW576924A],81%,100%,100%,100%,100%,100%,100%,99%
Cl.O=C(Nc1ccc(Oc2ccc3[nH]c(NC(=O)c4ccco4)nc3c2)cc1)Nc1cc(C(F)(F)F)ccc1F [GW683134A],70%,13%,3.2%,100%,97%,37%,100%,82%
